# According to PubChem BioAssay:
# Activity calls are given as the source filed them.
# Experiments:
# [1] = optical density shifts of acrAB sulA E. coli – strain DRC41, OD650, 48 h, E. coli filamentation inducer project, primary screen (AID 1152); conditions: higher = more signal, called active from +8 up or from −8 down;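 further: E. coli MC1000 strain DRC41 lacking acrAB efflux pump and sulA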
# [2] = probe aLefty1 binding on compound microarray – biochemical, small-molecule microarray, 635/667 nm fluorescence, primary screen (AID 1153); conditions: higher = more signal;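 further: score merges spot fluorescence with signal-to-noise ratio from the scanned slide images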
# [3] = plasmodial surface anion channel blockers, osmotic lysis – cell-based, P. falciparum Indochina, OD700, 1 h, primary screen (AID 1154); conditions: P. falciparum Indochina infected RBC osmotic lysis, higher = more signal, called active from +8 up or from −8 down
# [4] = plasmodial surface anion channel blockers, osmotic lysis – cell-based, P. falciparum Indochina, OD700, 2 h, primary screen (AID 1155);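 further: lysis reports solute entry through the parasite surface anion channel PSAC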; conditions: P. falciparum Indochina infected erythrocytes, higher = more signal, called active from +8 up or from −8 down
# [5] = changes in parasitized red cell lysis, either direction – P. falciparum Indochina, OD700, 3 h, PSAC antagonist project, primary screen (AID 1156); conditions: P. falciparum-infected erythrocytes, osmotic lysis, higher = more signal, called active from +8 up or from −8 down
# [6] = plasmodial surface anion channel blockers, osmotic lysis – cell-based, P. falciparum Indochina, OD700, 18 h, primary screen (AID 1157); conditions: P. falciparum Indochina infected erythrocytes, osmotic lysis OD700, 18 h; higher = more signal, called active from +8 up or from −8 down
# [7] = S6 kinase pathway phospho-S6 level changes – cell-based, A549, cytoblot, luminescence, serum-stimulated, primary screen (AID 1158); conditions: 5 h, higher = more signal;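 further: serum-stimulated A549 lung adenocarcinoma cells; signal is phosphorylated S6 detected by cytoblot immunostaining with HRP secondary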
# [8] = target: NADPH oxidase 2 (Homo sapiens) (UniProt P04839); test: compounds shifting NOX2 Amplex Red fluorescence – cell-based, HEK293-NOX2, PMA-stimulated, NOX inhibitor project, primary screen (AID 1159); conditions: 45 min, higher = more signal, called active from +8 up or from −8 down; further: test concentration not given here
# [9] = target: NADPH oxidase 4 (Homo sapiens) (UniProt Q9NPH5); test: compounds shifting NOX4 Amplex Red fluorescence – cell-based, HEK293-NOX4, tetracycline-induced, NOX inhibitor project, primary screen (AID 1160); conditions: HEK293-NOX4, Amplex Red H2O2 fluorescence, 45 min; higher = more signal, called active from +8 up or from −8 down
# [10] = target: NADPH oxidase 5 (Homo sapiens) (UniProt Q96PH1); test: compounds shifting NOX5 Amplex Red fluorescence – cell-based, HEK293-NOX5, NOX inhibitor project, primary screen (AID 1161); conditions: HEK293-NOX5, ionomycin, 45 min, higher = more signal
# [11] = compound effects on lung adenocarcinoma cell viability – A549, calcein-AM fluorescence, 48 h, basal, profiling panel (AID 1162); conditions: higher = more signal; further: test concentration not given here
# [12] = compound effects on differentiated 3T3-L1 adipocyte viability – cell-based, 3T3-L1 adipocytes, calcein-AM fluorescence, 48 h, basal, profiling panel (AID 1163); conditions: 3T3-L1 adipocytes viability, higher = more signal; further: test concentration not given here
# [13] = compound effects on hepatocellular carcinoma cell viability – HepG2, calcein-AM fluorescence, 48 h, basal, profiling panel (AID 1164); conditions: higher = more signal; further: test concentration not given here
# [14] = compound effects on multiple myeloma cell viability – MM1S, calcein-AM fluorescence, 48 h, basal, profiling panel (AID 1165); conditions: higher = more signal; further: test concentration not given here
# [15] = calcein-AM signal in unstimulated myeloma cells – cell-based, calcein-AM fluorescence, 48 h, PK04 Diversity Set, profiling panel (AID 1166); conditions: RPMI8226 myeloma viability, higher = more signal;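 further: cells grown under basal conditions without added stimulus; test concentration not given here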
# [16] = JC-1 mitochondrial signal, unstimulated HepG2 cells – cell-based, JC-1 fluorescence, 24 h, 100 nL compound, profiling panel (AID 1167); conditions: HepG2 mitochondrial potential, higher = more signal; further: test concentration not given here
# [17] = JC-1 mitochondrial signal, unstimulated adipocytes – cell-based, JC-1 fluorescence, 3T3-L1 adipocytes, 24 h, 100 nL compound, profiling panel (AID 1168); conditions: JC-1 mitochondrial fluorescence, higher = more signal, called active from +8 up or from −8 down; further: test concentration not given here
# [18] = JC-1 mitochondrial signal, unstimulated myeloma cells – cell-based, JC-1 fluorescence, RPMI8226, 24 h, 100 nL compound, profiling panel (AID 1169); conditions: JC-1 mitochondrial potential fluorescence, higher = more signal; further: test concentration not given here
# [19] = JC-1 mitochondrial signal, unstimulated MM1S myeloma – cell-based, JC-1 fluorescence, 24 h, 100 nL compound, profiling panel (AID 1170); conditions: MM1S mitochondrial potential, higher = more signal; further: test concentration not given here
# [20] = resazurin metabolic signal in A549 cells – cell-based, resazurin fluorescence, 24 h, PK04 Diversity Set, profiling panel (AID 1171); conditions: A549 viability, higher = more signal, called active from +8 up or from −8 down; further: test concentration not given here
# NADPH oxidase 5 (Homo sapiens), sequence (Q96PH1 whole entry, looked up): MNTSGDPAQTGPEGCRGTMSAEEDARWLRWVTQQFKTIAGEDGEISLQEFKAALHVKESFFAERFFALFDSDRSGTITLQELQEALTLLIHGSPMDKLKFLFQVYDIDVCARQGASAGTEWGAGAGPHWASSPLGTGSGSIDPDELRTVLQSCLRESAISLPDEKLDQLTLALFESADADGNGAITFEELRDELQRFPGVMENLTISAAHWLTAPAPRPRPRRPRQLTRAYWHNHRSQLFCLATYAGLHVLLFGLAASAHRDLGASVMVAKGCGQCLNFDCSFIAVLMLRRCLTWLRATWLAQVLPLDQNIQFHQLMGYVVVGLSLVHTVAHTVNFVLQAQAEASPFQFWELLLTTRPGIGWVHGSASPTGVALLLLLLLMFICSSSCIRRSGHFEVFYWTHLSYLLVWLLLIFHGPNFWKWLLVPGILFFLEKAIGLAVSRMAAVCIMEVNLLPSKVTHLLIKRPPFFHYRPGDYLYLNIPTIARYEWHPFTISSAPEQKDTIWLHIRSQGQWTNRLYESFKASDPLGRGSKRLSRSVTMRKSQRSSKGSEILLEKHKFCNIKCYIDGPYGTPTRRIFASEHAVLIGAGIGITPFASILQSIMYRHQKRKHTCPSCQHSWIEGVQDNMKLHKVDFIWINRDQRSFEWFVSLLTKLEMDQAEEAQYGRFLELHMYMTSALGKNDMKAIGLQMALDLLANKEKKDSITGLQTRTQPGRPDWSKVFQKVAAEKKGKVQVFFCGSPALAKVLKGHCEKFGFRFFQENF
# NADPH oxidase 2 (Homo sapiens), sequence (P04839 whole entry, looked up): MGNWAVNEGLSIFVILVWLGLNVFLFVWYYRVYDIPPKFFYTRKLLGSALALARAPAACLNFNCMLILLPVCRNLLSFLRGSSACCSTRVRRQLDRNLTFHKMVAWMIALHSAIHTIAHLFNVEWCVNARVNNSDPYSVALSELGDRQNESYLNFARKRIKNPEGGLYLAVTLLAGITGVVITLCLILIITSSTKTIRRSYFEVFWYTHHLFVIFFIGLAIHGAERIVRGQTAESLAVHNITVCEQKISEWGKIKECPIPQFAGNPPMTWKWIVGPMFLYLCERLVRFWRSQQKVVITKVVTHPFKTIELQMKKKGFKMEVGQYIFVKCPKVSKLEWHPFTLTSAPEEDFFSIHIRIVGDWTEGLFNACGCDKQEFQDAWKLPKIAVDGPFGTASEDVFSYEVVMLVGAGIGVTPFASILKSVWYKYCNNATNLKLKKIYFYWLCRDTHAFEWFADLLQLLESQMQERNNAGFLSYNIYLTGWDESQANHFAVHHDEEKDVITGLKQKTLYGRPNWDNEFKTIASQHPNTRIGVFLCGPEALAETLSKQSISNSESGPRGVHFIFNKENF
# NADPH oxidase 4 (Homo sapiens), sequence (Q9NPH5 whole entry, looked up): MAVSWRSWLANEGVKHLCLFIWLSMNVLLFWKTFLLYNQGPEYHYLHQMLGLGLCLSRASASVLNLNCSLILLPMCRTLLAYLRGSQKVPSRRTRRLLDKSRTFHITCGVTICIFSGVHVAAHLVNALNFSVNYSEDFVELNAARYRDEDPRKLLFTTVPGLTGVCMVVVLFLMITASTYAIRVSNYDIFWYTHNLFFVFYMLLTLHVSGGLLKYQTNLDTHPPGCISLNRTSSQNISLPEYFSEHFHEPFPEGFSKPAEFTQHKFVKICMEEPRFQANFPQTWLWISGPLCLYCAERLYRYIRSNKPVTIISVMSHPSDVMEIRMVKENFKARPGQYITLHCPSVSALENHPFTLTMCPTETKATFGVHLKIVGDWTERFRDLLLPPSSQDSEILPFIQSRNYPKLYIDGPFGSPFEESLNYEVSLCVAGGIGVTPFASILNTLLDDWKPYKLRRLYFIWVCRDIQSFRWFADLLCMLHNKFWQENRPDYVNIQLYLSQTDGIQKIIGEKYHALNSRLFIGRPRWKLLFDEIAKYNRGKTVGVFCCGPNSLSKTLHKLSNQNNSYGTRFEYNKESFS
SMILES,z-score [1],composite z-score [2],z-score [3],z-score [4],z-score [5],z-score [6],z-score [7],z-score [8],z-score [9],z-score [10],z-score [11],z-score [12],z-score [13],z-score [14],z-score [15],z-score [16],z-score [17],z-score [18],z-score [19],z-score [20]
N#Cc1ccc(NN2C(C(O)CCc3ccccc3)C=CC3C(=O)N(c4ccccc4)C(=O)C32)cc1 (stereo not given),-0.487 (inactive),0.272,11.9 (active),1.44 (inactive),0.712 (inactive),-0.864 (inactive),0.843,-2.47 (inactive),-3.59 (inactive),-1.41,0.422,-0.191,1.18,0.197,-0.0961,-0.256,-0.0951 (inactive),0.245,0.419,0.197 (inactive)
CO[C@H]1O[C@H](CO)[C@@H](OC(=O)CCc2ccccc2)[C@@H]2OC(=O)[C@H](Cc3cccc(Br)c3)C/C=C/C[C@@H](Cc3cccc(Br)c3)C(=O)O[C@@H]12,3.1 (inactive),-0.139,1.18 (inactive),-0.807 (inactive),-0.856 (inactive),-1.19 (inactive),2.26,2.16 (inactive),1.57 (inactive),1.28,1.28,1.22,2.26,1.15,1.6,1.01,1.6 (inactive),-0.359,1.18,0.844 (inactive)
C=C(CCCC)/C(=C/C[C@@H](OC(=O)c1ccncc1)c1ccc(CO)o1)c1cnc2ccccc2c1,0.583 (inactive),0.569,7.06 (inactive),0.843 (inactive),1.17 (inactive),0.0867 (inactive),-0.349,0.194 (inactive),-0.546 (inactive),-0.634,1.18,0.282,-0.284,-2.48,-1.18,-0.526,-0.586 (inactive),-0.287,1,-0.0271 (inactive)
COCCOC(=O)N1C(=O)[C@@]2(c3cc(C#CCC(C(=O)OC)C(=O)OC)ccc31)[C@H](C(=O)N1CCN(c3ncccn3)CC1)[C@H]1C(=O)O[C@H](c3ccccc3)[C@H](c3ccccc3)N1[C@@H]2c1ccc(O)cc1,3.34 (inactive),0.443,1.92 (inactive),-0.0642 (inactive),-0.504 (inactive),-1.39 (inactive),1.69,1.28 (inactive),0.7 (inactive),1.82,1.65,-0.287,2.17,0.613,-0.188,0.88,2.64 (inactive),-0.203,-0.0423,0.0359 (inactive)
Cc1ccc(S(=O)(=O)c2cc3oc2CC[C@@H](CO)NC(=O)N(C)Cc2cn(nn2)C[C@H](Cc2ccccc2)NC3=O)cc1,3.05 (inactive),-0.234,28.3 (active),13.3 (active),0.208 (inactive),2.03 (inactive),0.533,0.644 (inactive),0.743 (inactive),0.648,1.66,-0.129,0.372,-0.971,1.28,1.35,0.856 (inactive),0.501,0.536,1.39 (inactive)
Cc1ccc(S[C@]2(C(=O)NC(C)C)CC(=O)N(Cc3cc(C(F)(F)F)cc(C(F)(F)F)c3)[C@@H]2c2ccc(CO)cc2I)cc1,0.191 (inactive),-0.136,3.22 (inactive),0.504 (inactive),-0.365 (inactive),0.132 (inactive),-0.398,1.57 (inactive),-1.07 (inactive),2.23,0.813,-0.477,0.678,-1.66,-2.24,0.517,0.667 (inactive),-0.455,-1.79,-0.101 (inactive)
COCCOC(=O)N1C(=O)[C@@]2(c3cc(C#CC4=CCCCC4)ccc31)[C@H](C(=O)NC[C@H](O)c1ccccc1)[C@H]1C(=O)O[C@H](c3ccccc3)[C@H](c3ccccc3)N1[C@@H]2c1ccc(OCCO)cc1,-0.999 (inactive),0.197,3.71 (inactive),2.15 (inactive),-0.681 (inactive),1.05 (inactive),0.0766,1.54 (inactive),1.17 (inactive),1.59,-0.602,-0.39,-0.199,-1.89,-1.63,-1.92,0.449 (inactive),-0.704,-1.65,-0.355 (inactive)
[N-]=[N+]=NCc1ccccc1C[C@]1(C(N)=O)N=C(c2ccc(OCCCO)cc2)O[C@H]1c1ccccc1CN=[N+]=[N-],0.0277 (inactive),0.71,29.3 (active),19.8 (active),1.82 (inactive),2.86 (inactive),2.41,-1.06 (inactive),0.885 (inactive),-0.692,-0.633,1.76,-1.35,-2.19,-3.71,1.89,0.575 (inactive),-0.937,-0.621,-1.97 (inactive)
Cc1ccc(S[C@]2(C(=O)NCCCN(C)C)CC(=O)N(Cc3ccccc3)[C@@H]2c2ccc(CO)cc2I)cc1,-0.901 (inactive),0.374,8.39 (active),0.909 (inactive),1.94 (inactive),0.256 (inactive),-0.0322,-0.234 (inactive),-1.63 (inactive),1.72,1.03,0.927,0.914,-3.64,-2.38,1.65,-0.645 (inactive),-0.643,-0.822,0.0027 (inactive)
NC(=O)NCC#Cc1ccc2c(c1)[C@]1(C(=O)N2)[C@H](C(=O)N2CCCCCCC2)[C@H]2C(=O)O[C@H](c3ccccc3)[C@H](c3ccccc3)N2[C@@H]1c1ccccc1OCCO,1.43 (inactive),2.79,0.833 (inactive),0.483 (inactive),1.8 (inactive),0.148 (inactive),0.421,2 (inactive),1.36 (inactive),0.881,-0.21,1.36,-0.0395,-2.48,-0.583,-1.25,1.03 (inactive),-0.56,-0.693,1.28 (inactive)
CCCC=C(CCC)[C@@H](NS(=O)(=O)c1ccc(C(F)(F)F)cc1)c1ccc(-c2ccccc2)cc1,-1.78 (inactive),0.448,2.51 (inactive),0.329 (inactive),-0.516 (inactive),0.543 (inactive),1.47,-1.57 (inactive),-0.618 (inactive),2.7,-0.91,-0.988,-0.396,-0.5,-2.65,0.285,0.33 (inactive),0.342,-1.15,2.3 (inactive)
CC(C)C[C@@H]1NC(=O)[C@H]2C[C@@H](C(=O)NCCCCCC[N+](C)(C)C)[C@@H](c3ccc(O)cc3)N2C1=O,0.706 (inactive),0.0502,1.8 (inactive),0.459 (inactive),-3.67 (inactive),0.0558 (inactive),-0.496,1.04 (inactive),1 (inactive),-0.306,-0.547,-0.304,-1.01,-0.0171,0.0824,-0.575,0.177 (inactive),-0.342,-0.958,1.09 (inactive)
COC(=O)C1=CC(c2ccc(CO)cc2)=CC(C2CC2)N(Cc2sc3ccccc3c2Cl)C=C1C(=O)OC (stereo not given),-0.248 (inactive),0.385,13.7 (active),0.815 (inactive),-0.994 (inactive),-1.07 (inactive),0.983,-0.872 (inactive),-0.189 (inactive),-0.0786,-0.905,1.77,-0.651,-2.62,-4.22,1.72,0.982 (inactive),-0.804,-0.969,-1.3 (inactive)
CCN1C(C)=C(C(=O)OC)[C@@H](c2ccccc2)N2C(=O)[C@](O)(C(=O)OC)[C@@H](c3ccccc3)C(C(=O)c3ccccc3)=C12,0.282 (inactive),-0.142,1.78 (inactive),0.489 (inactive),1.16 (inactive),0.978 (inactive),1.3,0.6 (inactive),0.828 (inactive),-0.284,0.804,0.439,0.534,0.144,-0.623,4.64,0.454 (inactive),-0.602,0.229,2.64 (inactive)
[N-]=[N+]=NCc1ccccc1C[C@@]1(C(=O)N2CCOCC2)N=C(c2ccc(OCCCO)cc2)O[C@@H]1c1ccccc1N=[N+]=[N-],0.664 (inactive),1.1,30.5 (active),27.7 (active),2.82 (inactive),7.87 (inactive),1.36,-1.49 (inactive),0.897 (inactive),-0.107,-0.884,0.913,-0.848,-2.19,-2.3,0.944,1.11 (inactive),-0.982,-0.891,-1.75 (inactive)
CC(=O)NCCCC[C@@H]1NC(=O)[C@@H]2C[C@H](C(=O)NCCCCCNC(=O)CS)[C@H](c3ccc(O)cc3)N2C1=O,3.01 (inactive),-0.0528,2.55 (inactive),-0.247 (inactive),-2.2 (inactive),-1.04 (inactive),1.68,0.391 (inactive),0.284 (inactive),0.531,1.69,0.349,-0.0748,0.372,1.33,1.36,0.985 (inactive),-0.418,-0.559,1.46 (inactive)
Cc1ccc([C@@H]2CC=C(C(=O)O)[C@H](c3ccccc3)N2S(=O)(=O)c2ccc(C)cc2)cc1,-1.17 (inactive),1,1.83 (inactive),0.929 (inactive),0.692 (inactive),0.708 (inactive),-0.256,0.489 (inactive),-1.2 (inactive),-0.96,-0.612,0.557,-0.825,-0.251,-2.2,-0.957,0.289 (inactive),-0.373,0.511,-0.997 (inactive)
